These sequences were tested against T1, ETS1 (UniProt P14921) (assay: ETS1 binding intensity (PBM fluorescence), ETS1 alone (arbitrary fluorescence units); higher = stronger binding). Conditions: ETS1 concentration 1 nM; RUNX1 concentration 0 nM.
T1 sequence: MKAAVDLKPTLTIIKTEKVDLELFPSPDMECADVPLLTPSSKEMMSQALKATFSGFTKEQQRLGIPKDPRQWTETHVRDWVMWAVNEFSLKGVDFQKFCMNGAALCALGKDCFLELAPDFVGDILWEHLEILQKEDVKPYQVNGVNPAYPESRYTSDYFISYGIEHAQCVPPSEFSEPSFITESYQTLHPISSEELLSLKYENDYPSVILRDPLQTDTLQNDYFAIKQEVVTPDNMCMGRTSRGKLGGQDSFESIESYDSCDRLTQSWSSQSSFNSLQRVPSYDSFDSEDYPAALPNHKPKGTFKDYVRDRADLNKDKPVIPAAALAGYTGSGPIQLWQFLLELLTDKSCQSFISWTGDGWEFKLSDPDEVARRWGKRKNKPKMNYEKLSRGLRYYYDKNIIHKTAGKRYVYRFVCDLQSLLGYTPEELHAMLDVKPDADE
Experimental: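 Cooperative genomic-context PBM: 36-bp genomic probes with neighbouring ETS1 and RUNX1 sites, double-stranded on Agilent 4x180k arrays. Full-length recombinant human ETS1 (1 nM) was incubated alone or with RUNX1 (25 nM) and detected with anti-ETS1 antibody plus Alexa488 secondary. Value is the median fluorescence intensity over 4 replicate spots; the ETS1+RUNX1 data were normalised to the ETS1-only data using probes without RUNX1 sites. The 36-bp variable region sits on the array probe with constant linker/primer flanks that are not printed.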
CTCGTGCGTCACTTCCGCCCCGCAGACCCGCCCACT was tested, and the ETS1 binding intensity was 2410. Work on CTGCGTCCCGGAAGGAGCGAGCTTGCGGAGCGTGAA yielded an ETS1 binding intensity of 710. Sequence GTCCCCGTAACAGGATGTGGTGAGCTGTTATACCAC has an ETS1 binding intensity of 6710. CATTCAGTAAAAGGATGTGGTTTAGAACAGATGAAA showed an ETS1 binding intensity of 1230. For CCTCCCTGAGGGGGAAGTGGTTTTTGAGTCTGAGTC, the ETS1 binding intensity was 579. With TACCCCGCCGGAAGCCCCCTGCTCTGTGGGAACCGG the ETS1 binding intensity was 2480. CTCTCCACCTCCTTCCGACCAGGACCGCACCCCCCC gave an ETS1 binding intensity of 986. In the case of AAAGGGAAGTTGGCGGGAGTTCAAAACCACCGGGGC, the ETS1 binding intensity is reported as 347. ACCGGATGCCGGGGCACCGCCAGATGTGGCCACGAG gave an ETS1 binding intensity of 1500. In the case of TGTCTCATTTCCTGTAGGTAACAGGCACCACAATAG, the ETS1 binding intensity is reported as 1550. CCCCTTCATCCGCCTCTCTCTCACCGCGCCGCTCCC was tested, and the ETS1 binding intensity was 449. Sequence GTGCTGAGCAGCTTCCCGTCTGCGGTGAAGACAGCC has an ETS1 binding intensity of 396. Sequence GCTTTGCAGTTTCCTCTATGGAACACCACACACAGT has an ETS1 binding intensity of 621. TACAATTCGCACCGGAACTTGCGGCCCGGCTTCATT was tested, and the ETS1 binding intensity was 3630. For CGGGGGCCAGGCTTCCTGTGGTGGGAGCGGCAGGCC, the ETS1 binding intensity was 443. With CGCCGGTCCCATATCCTTTCTGCGGGGTGAGCAGCA the ETS1 binding intensity was 465. Work on CCGCGCCGCTTCCTCCAGACACCGCAAGGGGGTGCT yielded an ETS1 binding intensity of 325. In the case of CCTTGCTGCAGGATGCTCTAACCACAAGCCCAGGAG, the ETS1 binding intensity is reported as 528. CAGAGCCAAACATGCGGAAGTGGTTACGTGTACTAG showed an ETS1 binding intensity of 3280. Sequence GGTGGCAACATCCTGGGGAGGGGAACCCACAGGGGA has an ETS1 binding intensity of 364. Work on AAACTACTTTCCTTCCTACCAAAACCACACTAAAGA yielded an ETS1 binding intensity of 620. AGGCTTCCTGTTTTATCTCGTGTGTGTGGTGCACCA showed an ETS1 binding intensity of 547. Work on AGAGACAGCGGGCGGAAACCGCAGAAAAAGTTGAAA yielded an ETS1 binding intensity of 1640. GCCCTGACCCACATCCTGCCGCAGCCTGCTTGTCCT showed an ETS1 binding intensity of 979. GTGAGTCACTTCCTGACCATGTGGGTTTTTGGTACG gave an ETS1 binding intensity of 568. GTCACCATTTCCGGGCCTCCGCGGTGTCCCCACCCC showed an ETS1 binding intensity of 2560. Work on GACCCGGCCCGCCCCTTCCGGCCGCAGCGCGGGGCA yielded an ETS1 binding intensity of 704. Work on GGCACCGGAAGTAGAGCTGCCCCTAGTTGCGGCAGT yielded an ETS1 binding intensity of 9240. Work on CTTGCTTAACGCTTCCTGAGGGGTGGTTTGGGTTTT yielded an ETS1 binding intensity of 448. CTACCCTCCCTCTTCCTGTGGTTTCTCAAACATGTC gave an ETS1 binding intensity of 729. GCAGGCGTGCGCTTCCGCTCCAACCCGCGCACTTCG gave an ETS1 binding intensity of 1110. With ACCACCCCCCGTTTCCTCCGAAGTGGTTGGTGCCTT the ETS1 binding intensity was 590. With CCCCGTTACGCCCATCCGGCTCCCGCATAGGGCGTC the ETS1 binding intensity was 442. In the case of AACACCTCACACTTCCTGCCCACAAGATAAGAGCCT, the ETS1 binding intensity is reported as 895. Sequence TTAGCACATCCTGGGTACACAGACCACAGCCTCCTC has an ETS1 binding intensity of 367. In the case of GGCGGAACTTGTGCGTACGCTGGAAAACCGCTGGGG, the ETS1 binding intensity is reported as 385. In the case of ACAGGAAATGTTAGAGGTTGAGTTAGCGGTTATGAG, the ETS1 binding intensity is reported as 1620. Work on GAAGGAAGTGGAGACAGTAAGGGGAAACCACAAACC yielded an ETS1 binding intensity of 1060. CAAGAGGAACCGGAACTTTGGAAACCACATTCTTAT was tested, and the ETS1 binding intensity was 1400. CTGAAGGCTGGGGAGGAAGTGACCGCCCTCATATGC was tested, and the ETS1 binding intensity was 2120.

— the supplement of paper PMC10681739
